The whole screen tested about 5,500 compounds, of which about 2,000 (36%) were called active. Not shown: some 18% with an inconclusive outcome. No stated cut-off is given here; in the data, active means normalized growth mostly below about 0.91 (no sharp cut-off); inconclusive means no clear call, values can overlap the other calls; inactive means mostly above about 0.92. This is one part of the list.
Assay: chemical genetic growth profiling, strain panel (AID 1159580);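 further: tested at 20 µM; growth read once vehicle control cultures reached saturation at 30 °C; 1 = growth at the plate median or of vehicle wells; lower values mean less growth of the strain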
Details: S. cerevisiae deletion strains, growth OD
[1] = locus YDR150W, strain NUM1, active compounds read low
[2] = locus YNL153C, strain GIM3, active compounds read low
[3] = locus YNL322C, strain KRE1, active compounds read low
[4] = locus YPL241C, strain CIN2, active compounds read low
[5] = locus YHR030C, strain SLT2, active compounds read low

Measured: normalized growth

C[C@]12CCC(=O)C=C1CC[C@@H]1[C@@H]2C(=O)C[C@@]2(C)[C@H]1CC[C@]2(O)C(=O)CO
inactive: locus YAL040C, strain CLN3, active compounds read low 0.957 | locus YCL061C, strain MRC1 (second series), active compounds read low 0.993 | [1] 1 | locus YDR363W, strain ESC2, active compounds read low 0.986 | locus YER002W, strain NOP16, active compounds read low 0.966 | locus YNL128W, strain TEP1, active compounds read low 0.978 | [2] 0.979 | locus YNL175C, strain NOP13, active compounds read low 0.982 | locus YNL197C, strain WHI3, active compounds read low 0.942 | locus YNL224C, strain SQS1, active compounds read low 0.983 | [3] 0.988 | locus YOR083W, strain WHI5 (second series), active compounds read low 0.94 | [4] 0.995

C#C[C@]1(OC(C)=O)CCC2C3CCC4=C/C(=N\O)CCC4C3CC[C@@]21CC (stereo not given in full)
inactive: locus YAL026C, strain drs2, active compounds read low 0.921 | locus YBR171W, strain sec66, active compounds read low 0.944 | locus YCL061C, strain MRC1, active compounds read low 0.94 | locus YCL069W, strain vba3, active compounds read low 0.984 | locus YDR001C, strain nth1, active compounds read low 0.998 | locus YDR334W, strain swr1, active compounds read low 1 | locus YEL037C, strain rad23, active compounds read low 0.993 | locus YEL061C, strain CIN8 (second series), active compounds read low 0.996 | locus YER111C, strain swi4, active compounds read low 1.01 | locus YGL227W, strain vid30, active compounds read low 0.97 | locus YJL092W, strain hpr5, active compounds read low 0.941 | locus YJL115W, strain asf1, active compounds read low 1.01 | locus YJL154C, strain vps35, active compounds read low 0.994 | locus YJR066W, strain TOR1, active compounds read low 0.863 | locus YKR026C, strain gcn3, active compounds read low 0.99 | locus YKR091W, strain srl3, active compounds read low 0.941 | locus YLR357W, strain rsc2, active compounds read low 0.937 | locus YLR384C, strain iki3, active compounds read low 1.01 | locus YMR129W, active compounds read low 0.986 | locus YNL183C, strain NPR1, active compounds read low 0.84 | locus YNL248C, strain rpa49, active compounds read low 0.996 | locus YNL322C, strain KRE1 (second series), active compounds read low 1.01 | locus YNR049C, strain mso1, active compounds read low 0.987 | locus YOR080W, strain dia2, active compounds read low 0.917
active: locus YAL021C, strain ccr4, active compounds read low 0.823 | locus YAL030W, strain snc1, active compounds read low 0.582 | locus YBL061C, strain skt5, active compounds read low 0.514 | locus YBR009C, strain hhf1, active compounds read low 0.403 | locus YBR023C, strain chs3, active compounds read low 0.612 | locus YBR231C, strain swc5, active compounds read low 0.333 | locus YBR279W, strain paf1, active compounds read low 0.879 | locus YCL011C, strain gbp2, active compounds read low 0.476 | locus YCL016C, strain dcc1, active compounds read low 0.77 | locus YCR088W, strain abp1, active compounds read low 0.898 | locus YDL005C, strain med2, active compounds read low 0.41 | locus YDL040C, strain nat1, active compounds read low 0.726 | locus YDR069C, strain doa4, active compounds read low 0.367 | locus YDR137W, strain rgp1, active compounds read low 0.242 | locus YDR159W, strain sac3, active compounds read low 0.267 | locus YDR195W, strain ref2 0.269 | locus YDR297W, strain sur2, active compounds read low 0.716 | locus YDR335W, strain msn5, active compounds read low 0.866 | locus YDR392W, strain spt3, active compounds read low 0.193 | locus YEL003W, strain gim4, active compounds read low 0.759 | locus YER015W, strain faa2, active compounds read low 0.918 | locus YER016W, strain bim1, active compounds read low 0.599 | locus YER155C, strain BEM2 (second series), active compounds read low 0.737 | locus YFR010W, strain ubp6, active compounds read low 0.761 | locus YGL167C, strain pmr1, active compounds read low 0.682 | locus YGL173C, strain kem1, active compounds read low 0.817 | locus YGL240W, strain doc1, active compounds read low 0.782 | locus YGL253W, strain hxk2, active compounds read low 0.71 | locus YHR013C, strain ard1, active compounds read low 0.315 | locus YHR027C, strain rpn1, active compounds read low 0.725 | [5] 0.671 | locus YHR079C, strain IRE1, active compounds read low 0.707 | locus YHR142W, strain chs7, active compounds read low 0.776 | locus YJL095W, strain BCK1 (second series), active compounds read low 0.503 | locus YJL095W, strain BCK1, active compounds read low 0.605 | locus YJL129C, strain trk1, active compounds read low 0.56 | locus YJL164C, strain tpk1, active compounds read low 0.469 | locus YJL166W, strain qcr8, active compounds read low 0.344 | locus YJL187C, strain SWE1, active compounds read low 0.582 | locus YKL160W, strain elf1, active compounds read low 0.495 | locus YLL001W, strain dnm1, active compounds read low 0.826 | locus YLL026W, active compounds read low 0.461 | locus YLL041C, strain sdh2, active compounds read low 0.775 | locus YLR027C, strain aat2, active compounds read low 0.513 | locus YLR113W, strain HOG1, active compounds read low 0.305 | locus YLR221C, strain rsa3, active compounds read low 0.638 | locus YLR258W, strain gsy2, active compounds read low 0.495 | locus YLR262C, strain YPT6 (second series), active compounds read low 0.18 | locus YLR320W, strain mms22, active compounds read low 0.558 | locus YLR342W, strain FKS1, active compounds read low 0.518 | locus YLR370C, strain arc18, active compounds read low 0.785 | locus YML120C, strain ndi1, active compounds read low 0.471 | locus YMR058W, strain fet3, active compounds read low 0.89 | locus YMR125W, strain sto1, active compounds read low 0.884 | locus YMR205C, strain PFK2, active compounds read low 0.358 | locus YMR231W, strain pep5, active compounds read low 0.45 | locus YNL071W, strain lat1, active compounds read low 0.476 | locus YNL209W, strain ssb2, active compounds read low 0.846 | locus YOR001W, strain rrp6, active compounds read low 0.767 | locus YOR070C, strain gyp1, active compounds read low 0.394 | locus YOR083W, strain WHI5, active compounds read low 0.619 | locus YOR106W, strain vam3, active compounds read low 0.281 | locus YOR231W, strain MKK1, active compounds read low 0.673 | locus YOR265W, strain rbl2, active compounds read low 0.668 | locus YOR270C, strain vph1, active compounds read low 0.512 | locus YOR290C, strain snf2, active compounds read low 0.563 | locus YPL051W, strain arl3, active compounds read low 0.456 | locus YPL078C, strain atp4, active compounds read low 0.835 | locus YPL106C, strain sse1, active compounds read low 0.824 | locus YPL240C, strain hsp82, active compounds read low 0.604 | locus YPL256C, strain CLN2, active compounds read low 0.752

CC12CCC3C4CCC(=O)C=C4CCC3C1CCC2=O (stereo not given)
inactive: locus YAL013W, strain DEP1, active compounds read low 1.01 | locus YBR229C, strain ROT2, active compounds read low 1.01 | locus YDL101C, strain DUN1, active compounds read low 1 | [1] 0.995 | locus YEL061C, strain CIN8, active compounds read low 1.01 | locus YGR078C, strain PAC10, active compounds read low 1.01 | locus YGR229C, strain SMI1, active compounds read low 1.01 | [5] 0.898 | locus YHR087W, strain rtc3, active compounds read low 1.03 | locus YJR043C, strain POL32, active compounds read low 1.02 | locus YJR075W, strain HOC1, active compounds read low 1.02 | locus YLR058C, strain SHM2 (second series), active compounds read low 1.01 | locus YLR085C, strain ARP6, active compounds read low 1.02 | locus YML094W, strain GIM5, active compounds read low 0.994 | locus YMR219W, strain ESC1, active compounds read low 1.01 | locus YMR263W, strain SAP30, active compounds read low 0.999 | locus YMR307W, strain GAS1, active compounds read low 0.989 | [2] 0.991 | locus YNL298W, strain CLA4 (second series), active compounds read low 1.01 | [3] 1.02 | locus YNR030W, strain Alg12, active compounds read low 0.998 | locus YOL006C, strain TOP1, active compounds read low 0.971 | locus YPL055C, strain LGE1, active compounds read low 1.02 | [4] 1.01 | locus YPR135W, strain CTF4, active compounds read low 0.897
active: locus YLR039C, strain RIC1, active compounds read low 0.786 | locus YLR262C, strain YPT6, active compounds read low 0.737
